APOBEC3G inh: APOBEC3G (human) deaminase inhibition; recombinant A3G, ssDNA deamination FAM/TAMRA fluorescence; inhibition, % at 20 µM; 330,000 tested, 0.28% active; AID 493012;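 active = inhibition of at least 40% at 20 µM, with no more than 30% in the related APOBEC3A deaminase screen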;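 also: plate controls were DMSO wells with A3G for no effect and wells lacking A3G enzyme for full effect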
CR mimetic SO: yeast age-related superoxide inhibition as caloric restriction mimetic | S. cerevisiae aged cells, superoxide DHE fluorescence; hits give low values | superoxide response (% of plate mean), % at 10 µM | 330,000 tested, 0.18% active;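 active = superoxide response under a set limit, about three screen SD below normal, cut at about 65% in these data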;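 also: yeast aged for seven days with compound at 30 °C before DHE staining; 100% = average MFI of all compound-treated wells on the plate with controls excluded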
A3A deaminase: human APOBEC3A DNA deaminase inhibition; recombinant A3A, FAM/TAMRA ssDNA deamination fluorescence; P31941; 330,000 tested, 0.41% active; AID 493011; inhibition, % at 20 µM;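 active = at least 40% inhibition at 20 µM here, with at most 30% in a related deaminase screen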;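 also: plate controls were A3A with DMSO for no effect and wells lacking A3A enzyme for full effect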
Target sequence (P31941 whole entry, looked up): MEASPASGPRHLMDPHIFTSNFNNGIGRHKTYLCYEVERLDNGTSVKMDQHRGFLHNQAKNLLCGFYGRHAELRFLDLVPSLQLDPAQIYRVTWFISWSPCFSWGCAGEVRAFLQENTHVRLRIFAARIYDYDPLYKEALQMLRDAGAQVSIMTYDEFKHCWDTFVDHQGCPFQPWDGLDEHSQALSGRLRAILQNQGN
PfM18AAP inh-1: blocks P. falciparum M18 aspartyl aminopeptidase. AID 1822. inhibition, % at 7.35 µM. recombinant PfM18AAP, H-Glu-NHMec fluorogenic cleavage. 290,000 tested, 1.2% active;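 active = inhibition above the campaign mean inhibition over all tested compounds plus 3 SD, cut at about 28% in these data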;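 also: 0% = plate median of test compound wells and 100% = 2 mM ZnCl2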
PfG6PD inh: PfG6PD (Plasmodium falciparum) enzyme inhibition | PfGluPho enzyme, NADPH resazurin-diaphorase fluorescence | inhibition, % at 20 µM | 350,000 tested, 0.78% active | AID 504690;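 active = inhibition reaching at least a set limit at 20 µM in the primary screen, cut at about 59% in these data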;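 also: 0% = DMSO wells with substrate and 100% = DMSO wells lacking glucose-6-phosphate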
PfM18AAP inh-2: PfM18AAP inhibition, confirmation; shares compounds with PfM18AAP inh-1; recombinant PfM18AAP, H-Glu-NHMec fluorogenic cleavage; inhibition, % at 7.35 µM; 2,400 tested, 28% active; AID 2170;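 active = mean inhibition over replicate wells above the hit cutoff set for the earlier primary screen, cut at about 29% in these data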;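 also: 0% = median of test compound wells and 100% = 2 mM ZnCl2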
CTSL1 counter: counter-screen for PFM18AAP inhibitors: confirmation of human cathepsin L inhibitors; 2,400 tested, under 10 active; AID 2178; shares compounds with PfM18AAP inh-1; inhibition, % at 5.96 µM; purified cathepsin L1, Z-Leu-Arg-MCA fluorescence;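 active = average inhibition across replicates above the hit cutoff set in the earlier primary screen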;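 also: 0% = median of test compound wells and 100% = Z-Phe-Ala-diazomethylketone 1 µM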
Target sequence (P07711 whole entry, looked up): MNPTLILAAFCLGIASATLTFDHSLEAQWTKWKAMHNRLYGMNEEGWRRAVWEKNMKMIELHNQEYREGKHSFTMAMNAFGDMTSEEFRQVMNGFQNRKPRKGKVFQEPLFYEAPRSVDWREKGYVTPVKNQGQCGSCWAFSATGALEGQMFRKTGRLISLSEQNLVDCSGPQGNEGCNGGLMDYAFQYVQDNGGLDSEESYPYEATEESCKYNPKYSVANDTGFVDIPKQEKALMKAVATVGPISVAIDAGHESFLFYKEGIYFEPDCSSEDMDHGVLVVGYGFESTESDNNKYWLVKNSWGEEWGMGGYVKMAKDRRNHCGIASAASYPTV
* hit, by the source's call; / = not tested or not shown. Rows were chosen to be rich in hits. Some 2.4% of all compounds tested hit in one or more screens of this group.

SMILES	APOBEC3G inh	CR mimetic SO	A3A deaminase	PfM18AAP inh-1	PfG6PD inh	PfM18AAP inh-2	CTSL1 counter
O=C1c2ccccc2-c2ncnc3cccc1c23	/	/	/	0	/	/	/
COc1ccccc1NC(=O)NCCCCc1ccccc1	1	104	5	5	-6	/	/
CCNC(=O)COc1ccc(Br)cc1Cl	-2	96	3	-3	0	/	/
CCC(=O)n1nc(NCc2ccc(OC)c(OC)c2)nc1NCc1ccc(OC)c(OC)c1	-5	98	0	38*	-6	-9	-3
O=C(O)c1cn(-c2ccccc2)nc1C(=O)O	0	83	4	-5	5	/	/
Cc1cccc(OC(=O)c2ccc3c(=O)n4c(nc3c2)CCC4)c1	/	/	/	/	1	/	/
COc1cc(C(=O)N2CCNCC2)cc(OC)c1OC	-1	100	-6	-21	-5	/	/
O=C(OCn1cncn1)c1ccc(Cl)cc1Cl	-3	103	-1	53*	2	29*	6
CSCC[C@H](NC(=O)N1CCn2c1nc1ccccc12)C(=O)NCc1ccc(F)cc1	-1	101	-5	1	0	/	/
C=CCn1c(C)cc(C(=O)CSc2nc(N)cc(N)n2)c1C	-8	108	-2	8	-2	/	/
NC(N)=NS(=O)(=O)c1ccc(NC(=S)NC(=O)Cc2ccc(Cl)cc2)cc1	19	85	-7	4	-13	/	/
OCCN(Cc1ccccc1)Cc1cccc(F)c1	-7	105	-2	0	6	/	/
CCOC(=O)Cn1cc(C#N)c2ccccc21	-9	95	-2	0	9	/	/
O=S(=O)(NNc1ccc(F)cc1F)c1cccc(Cl)c1	35	84	-3	36*	46	-234	0
CC1(C)CC(=O)C(C(=S)Nc2ccccc2)=C(NC2CC(C)(C)NC(C)(C)C2)C1	-5	90	-3	47*	-9	-48	3
Oc1ccc(-c2csc(Nc3ccccn3)n2)c(O)c1	-10	107	-3	34*	34	13	-1
COc1cc(/C=C/C(=O)c2c(O)cc(C)oc2=O)cc(OC)c1O	-7	104	-7	42*	33	-16	-2
CC(=O)c1sc(N/N=C\c2c(O)ccc3ccccc23)nc1C	-1	103	-5	/	-9	/	/
N#C/C(=C(/O)CSc1ncn[nH]1)c1nc2ccccc2[nH]1	-5	101	0	64*	-4	9	3
O=C1C=C(c2ccc(Cl)c(C(F)(F)F)c2)C[C@@H](c2ccc3c(c2)OCO3)C1	-9	95	-1	/	-5	/	/
Cc1sc(NC(=O)C2CCCO2)c(C(N)=O)c1C (stereo unspecified)	22	99	1	37*	40	-22	0
COc1cc(C(=O)Oc2c(OC)cc(C(=S)N3CCOCC3)cc2OC)cc(OC)c1OC	-7	86	-8	1	2	/	/
Cc1ccc(O)c(C=Nc2cc(C)ccc2O)c1	3	111	2	32*	25	37*	-2
O=C(c1ccc(Cl)cc1)c1ccc(CN2C(=O)c3ccccc3C2=O)o1	0	103	0	8	-2	/	/
O=C(Nc1nc2ccccc2s1)Nc1ccc(F)cc1F	-2	97	-3	0	-7	/	/
SMILES	APOBEC3G inh	CR mimetic SO	A3A deaminase	PfM18AAP inh-1	PfG6PD inh	PfM18AAP inh-2	CTSL1 counter
CC1CCCC12NC(=O)NC2=O (stereo unspecified)	/	/	/	/	4	/	/
COc1cc(NC(=O)CCN2CCN(c3ccccc3OC)CC2)cc(OC)c1	/	/	/	/	11	/	/
COc1ccc(/C=N/Nc2ncnc3c2[nH]c2ccccc23)c(OC)c1OC	-1	98	0	36*	2	-28	5
N#Cc1cnc2ncnn2c1-c1ccccc1	-2	96	-4	56*	11	-23	-6
COc1cc(/C=N/Nc2ncc(C(F)(F)F)cc2Cl)cc(OC)c1O	-6	84	0	35*	31	31*	2
COc1ccc(OC)c2c1C(=O)CC2C (stereo unspecified)	/	/	/	/	-4	/	/
O=C(CN(c1ccc(F)cc1)S(=O)(=O)c1ccc2c(c1)OCCO2)NCc1ccccc1	-6	91	-3	2	-12	/	/
Cc1cc(C)cc(NC(=O)C2CCCN2C(=O)Oc2ccccc2)c1 (stereo unspecified)	-3	101	3	6	1	/	/
CNC(=S)/N=C(/Nc1ccccc1)c1ccccc1	5	116	9	44*	43	-28	0
Cc1cccc(C(=O)NC(=S)NNC(=O)Cc2ccccc2)c1	11	129	0	38*	-13	-40	3
OCCN1CCN(C(=S)c2ccc(Cl)cc2)CC1	19	106	-8	43*	56	8	5
COc1ccc(S(=O)(=O)N2CCOC2CNC(=O)C(=O)NCc2ccccn2)cc1OC (stereo unspecified)	/	/	/	/	-4	/	/
CSc1ncc(Cl)c(C(=O)Nc2cccc3ccccc23)n1	-5	98	0	2	11	/	/
COc1ccc(C)cc1-n1nnnc1SCC(=O)NC1CCCC1	-2	/	-5	/	-11	/	/
O=C(COC(=O)CNC(=O)C1CCCCC1)NCc1ccc(Cl)cc1	-4	121	-4	/	3	/	/
CC1Sc2ccc(C(=O)O)cc2NC1=O (stereo unspecified)	-2	103	0	44*	-3	-60	-9
CC(C)=NNc1nc2c(c(=O)[nH]c(=O)n2C)n1CCCc1ccccc1	-7	132	-1	36*	16	-29	-7
COc1cc(CNc2ccc(N3CCCCC3)cc2)ccc1OCC(=O)NC(C)(C)C	-1	98	-5	43*	41	-33	-1
Cc1ccc(CNc2ccc3c(c2)ncn3C(C)(C)C)cc1	7	90	-2	33*	29	3	1
COC(=O)[C@@]1(Cc2ccc(F)cc2)[C@H]2c3cc(C(=O)N4CCCC4)n(CCc4ccc(O)c(O)c4)c3C[C@H]2CN1C(=O)c1ccccc1	-3	94	1	75*	/	49*	4
Cc1nc2ncccn2c1-c1csc(Nc2ccc(O)cc2)n1	2	/	-1	41*	25	43*	-2
O=C(Nc1ncn[nH]1)c1ccc([N+](=O)[O-])cc1[N+](=O)[O-]	-2	132	3	44*	3	34*	1
CCCCN1C(=O)C(O)(CC(=O)c2c(C)coc2C)c2ccccc21 (stereo unspecified)	-1	84	3	-3	-10	/	/
CCN(CC)c1ccc(N=Cc2cc(Br)ccc2O)cc1	-3	100	-3	37*	49	-18	-5
CCC(C)Sc1ccc([C@@H]2[C@H]3C(=O)N(CC)C(=O)[C@H]3[C@]3(C(=O)OC)CCCN23)cc1OC (stereo partly specified)	-6	106	1	/	7	/	/
COc1ccc(OC)c(NC(=O)NNC(=O)c2cc3occc3[nH]2)c1	-1	97	-2	56*	7	35*	1
O=S(=O)(Nn1cnnc1)c1ccccc1Cl	-7	108	-4	36*	-15	43*	0
O=C1c2ccccc2NC(c2ccc(O)c(O)c2)N1c1ccccc1Cl (stereo unspecified)	-6	97	-3	57*	-17	56*	-2
COc1ccc(-c2cnc3c(c2)C(=O)N([C@H](C)CO)C[C@@H](C)[C@@H](CN(C)C(=O)NC2CCCC2)O3)cc1	/	/	/	/	14	/	/

Screening results from PubChem BioAssay.
